Inconclusive results are not listed. Activity calls are given as the source filed them. Rule for the calls: active = hit-call score of the fitted dose curve at least 0.9, where 1 is the maximum; inconclusive = response in the unintended direction; inactive = score below 0.9.
Columns and labels:
[1] = target: human Caspase 8 (CASP8), CASP8 (gene 841) (UniProt Q14790); test: NVS_ENZ_hCASP8: NovaScreen (NVS) Enzymatic Assay for human Caspase 8 (CASP8) (AID 2283146)
Outline: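 E. coli-expressed enzyme was used in a cell-free fluorogenic substrate assay read 1 h after dosing. Loss of signal was scored relative to DMSO, and the primary screen was run in duplicate at 25 uM.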

[2] = target: human Colony Stimulating Factor 1 Receptor (CSF1R), CSF1R (gene 1436) (UniProt P07333); test: NVS_ENZ_hCSF1R: NovaScreen (NVS) Enzymatic Assay for human Colony Stimulating Factor 1 Receptor (CSF1R) (AID 2283150)
Chain of human Colony Stimulating Factor 1 Receptor (CSF1R), CSF1R (gene 1436) (P07333 whole entry, looked up): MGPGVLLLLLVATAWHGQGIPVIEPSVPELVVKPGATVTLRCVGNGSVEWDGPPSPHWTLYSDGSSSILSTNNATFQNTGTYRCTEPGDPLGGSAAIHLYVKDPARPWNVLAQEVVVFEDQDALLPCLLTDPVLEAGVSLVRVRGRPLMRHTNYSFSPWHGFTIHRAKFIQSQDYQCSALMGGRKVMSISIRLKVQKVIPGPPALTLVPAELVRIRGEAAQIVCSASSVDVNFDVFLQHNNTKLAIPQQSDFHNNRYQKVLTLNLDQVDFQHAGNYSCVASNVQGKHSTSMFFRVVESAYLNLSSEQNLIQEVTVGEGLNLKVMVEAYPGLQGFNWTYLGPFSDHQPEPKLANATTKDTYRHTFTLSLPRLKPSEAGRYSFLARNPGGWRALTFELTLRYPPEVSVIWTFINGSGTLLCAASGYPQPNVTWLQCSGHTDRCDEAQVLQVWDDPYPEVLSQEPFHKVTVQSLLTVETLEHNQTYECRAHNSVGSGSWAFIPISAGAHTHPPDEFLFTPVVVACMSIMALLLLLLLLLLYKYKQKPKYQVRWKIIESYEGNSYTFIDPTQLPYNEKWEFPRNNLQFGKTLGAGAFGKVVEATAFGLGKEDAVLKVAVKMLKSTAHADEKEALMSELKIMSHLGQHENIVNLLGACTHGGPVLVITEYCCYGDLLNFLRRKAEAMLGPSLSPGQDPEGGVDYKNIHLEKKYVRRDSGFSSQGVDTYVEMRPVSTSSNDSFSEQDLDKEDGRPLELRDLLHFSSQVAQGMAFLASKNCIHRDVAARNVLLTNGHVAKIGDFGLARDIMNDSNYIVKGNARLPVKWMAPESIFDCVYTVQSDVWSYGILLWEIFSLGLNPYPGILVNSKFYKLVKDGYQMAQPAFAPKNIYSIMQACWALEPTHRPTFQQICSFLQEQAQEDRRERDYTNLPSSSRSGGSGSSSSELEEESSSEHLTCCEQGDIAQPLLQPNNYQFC
Outline: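 Cell-free recombinant human CSF1R kinase with fluorescent substrate, product separated by electrophoretic mobility shift; read 1 h after dosing. Primary screen at 25 uM in duplicate, actives then in concentration-response up to 50 uM, relative to DMSO.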

[3] = target: human Elastase, ELANE (gene 1991) (UniProt P08246); test: NVS_ENZ_hElastase: NovaScreen (NVS) Enzymatic Assay for human Elastase (AID 2283153)
Chain of human Elastase, ELANE (gene 1991) (P08246 whole entry, looked up): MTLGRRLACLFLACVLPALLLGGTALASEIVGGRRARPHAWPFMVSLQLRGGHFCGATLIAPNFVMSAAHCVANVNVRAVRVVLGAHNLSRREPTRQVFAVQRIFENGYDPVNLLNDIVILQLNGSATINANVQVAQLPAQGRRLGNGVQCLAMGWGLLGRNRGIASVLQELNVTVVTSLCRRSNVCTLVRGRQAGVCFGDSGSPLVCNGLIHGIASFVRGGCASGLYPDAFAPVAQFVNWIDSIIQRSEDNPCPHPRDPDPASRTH
Outline: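 Cell-free elastase from human neutrophils, 1.5 h after dosing, activity read by absorbance. Primary screen in duplicate at 25 uM; hits (e.g., 30% inhibition) rerun in singleton concentration-response up to 50 uM, fitted versus DMSO.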

[4] = target: human Esterase Plasma (ES), BCHE (gene 590) (UniProt P06276); test: NVS_ENZ_hES: NovaScreen (NVS) Enzymatic Assay for human Esterase Plasma (ES) (AID 2283157)
Chain of human Esterase Plasma (ES), BCHE (gene 590) (P06276 whole entry, looked up): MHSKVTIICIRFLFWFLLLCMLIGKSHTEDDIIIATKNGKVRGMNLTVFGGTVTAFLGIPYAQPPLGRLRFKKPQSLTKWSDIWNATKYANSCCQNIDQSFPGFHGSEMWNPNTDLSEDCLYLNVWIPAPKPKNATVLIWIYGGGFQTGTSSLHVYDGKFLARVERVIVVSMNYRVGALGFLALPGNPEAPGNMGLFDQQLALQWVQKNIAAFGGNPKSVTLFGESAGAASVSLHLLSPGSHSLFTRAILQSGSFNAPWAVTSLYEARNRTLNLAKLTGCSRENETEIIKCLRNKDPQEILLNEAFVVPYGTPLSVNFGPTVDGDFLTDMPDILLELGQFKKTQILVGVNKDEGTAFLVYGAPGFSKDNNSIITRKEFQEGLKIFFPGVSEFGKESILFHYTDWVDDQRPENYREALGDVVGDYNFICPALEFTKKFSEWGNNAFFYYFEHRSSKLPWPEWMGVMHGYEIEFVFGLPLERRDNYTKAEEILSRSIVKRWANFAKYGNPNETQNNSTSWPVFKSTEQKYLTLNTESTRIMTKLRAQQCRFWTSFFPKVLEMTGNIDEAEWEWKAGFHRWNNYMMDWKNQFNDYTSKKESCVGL
Outline: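 Cell-free enzyme assay using esterase extracted from human plasma; colorimetric absorbance read 0.25 hour after dosing. Single-concentration duplicate screen at 25 uM, then concentration-response up to 50 uM; loss of signal scored against DMSO baseline.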

[5] = target: human Dual Specificity Protein Phosphatase 3 (DUSP3), DUSP3 (gene 1845) (UniProt P51452); test: NVS_ENZ_hDUSP3: NovaScreen (NVS) Enzymatic Assay for human Dual Specificity Protein Phosphatase 3 (DUSP3) (AID 2283152);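 note: phosphatase activity of recombinant human DUSP3 on a fluorogenic substrate without cells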
Chain of human Dual Specificity Protein Phosphatase 3 (DUSP3), DUSP3 (gene 1845) (P51452 whole entry, looked up): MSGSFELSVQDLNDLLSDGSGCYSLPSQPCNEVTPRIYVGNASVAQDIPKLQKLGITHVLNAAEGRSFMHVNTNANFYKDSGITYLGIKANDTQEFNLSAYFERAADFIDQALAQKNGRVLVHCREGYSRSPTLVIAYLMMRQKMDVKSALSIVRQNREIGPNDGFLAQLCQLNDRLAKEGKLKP
Outline: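 Cell-free assay with recombinant human DUSP3 and fluorogenic substrate, read by fluorescence intensity. Primary screen ran duplicate at 25 uM; actives followed up in concentration series; loss of signal versus DMSO scored.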

Chain of human Caspase 8 (CASP8), CASP8 (gene 841) (Q14790 whole entry, looked up): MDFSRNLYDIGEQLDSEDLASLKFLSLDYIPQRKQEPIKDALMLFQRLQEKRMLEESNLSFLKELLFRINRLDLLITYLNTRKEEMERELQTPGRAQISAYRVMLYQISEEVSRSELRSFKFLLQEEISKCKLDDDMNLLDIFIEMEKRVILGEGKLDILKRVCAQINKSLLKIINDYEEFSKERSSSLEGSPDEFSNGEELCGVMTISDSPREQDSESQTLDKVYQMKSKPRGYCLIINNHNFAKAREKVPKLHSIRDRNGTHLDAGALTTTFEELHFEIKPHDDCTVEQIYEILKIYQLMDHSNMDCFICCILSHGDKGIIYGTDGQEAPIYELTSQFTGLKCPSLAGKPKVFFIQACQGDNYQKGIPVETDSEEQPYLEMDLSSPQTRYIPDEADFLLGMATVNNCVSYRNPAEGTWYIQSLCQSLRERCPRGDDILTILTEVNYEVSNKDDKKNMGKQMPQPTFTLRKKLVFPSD

How did the outcome [1] turn out when O=c1[nH]c(=O)[nH]c(=O)[nH]1 was run?
Its outcome is “inactive”.

Which outcome [2] does the source give for Cn1sc(Cl)cc1=O here?
The outcome was “inactive”.

What about the outcome [3] of the same compound?
The outcome was “inactive”.

And the outcome [4]?
The outcome was “inactive”.

What does the source list for O=C(O)C(F)(F)C(F)(F)C(F)(F)C(F)(F)C(F)(F)C(F)(F)C(F)(F)C(F)(F)C(F)(F)C(F)(F)F?
AC50 [5]: 2.72 µM (active); AC50 [3]: 13.5 µM (active); outcome [4]: inactive

With COP(=S)(OC)Oc1c(Cl)cc(C)cc1Cl as the compound, how does the AC50 [5] read?
The AC50 was 20.9 µM (active).
